Among the data in ChEMBL document CHEMBL1961873, “Compounds: GSK PKIS; Assays: Nanosyn kinase panel” (2012) are inhibition values, retold here.

Assay [1] concerns the target Fibroblast growth factor receptor 4 (Homo sapiens) (UniProt P22455). The settings on record: at 1 µM.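 Note: reported figure is the averaged percent inhibition of FGFR4, from the GSK PKIS kinase screening panel.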
For assay [2], the target named is Tyrosine-protein kinase Fgr (Homo sapiens) (UniProt P09769). Conditions: at 0.1 µM.
Assay [3] shares this target. The settings on record: at 1 µM.
Assay [4] addresses Vascular endothelial growth factor receptor 1 (Homo sapiens) (UniProt P17948). The settings on record: at 0.1 µM.
Assay [5] shares this target. The settings on record: at 1 µM.
For assay [6], the target named is Receptor-type tyrosine-protein kinase FLT3 (Homo sapiens) (UniProt P36888). Conditions: at 0.1 µM.
The target is the same in assay [7]. The settings on record: at 1 µM.
The subject of assay [8] is T1, Receptor-type tyrosine-protein kinase FLT3 (Homo sapiens), P36888 [D835Y].
T1 sequence (whole entry): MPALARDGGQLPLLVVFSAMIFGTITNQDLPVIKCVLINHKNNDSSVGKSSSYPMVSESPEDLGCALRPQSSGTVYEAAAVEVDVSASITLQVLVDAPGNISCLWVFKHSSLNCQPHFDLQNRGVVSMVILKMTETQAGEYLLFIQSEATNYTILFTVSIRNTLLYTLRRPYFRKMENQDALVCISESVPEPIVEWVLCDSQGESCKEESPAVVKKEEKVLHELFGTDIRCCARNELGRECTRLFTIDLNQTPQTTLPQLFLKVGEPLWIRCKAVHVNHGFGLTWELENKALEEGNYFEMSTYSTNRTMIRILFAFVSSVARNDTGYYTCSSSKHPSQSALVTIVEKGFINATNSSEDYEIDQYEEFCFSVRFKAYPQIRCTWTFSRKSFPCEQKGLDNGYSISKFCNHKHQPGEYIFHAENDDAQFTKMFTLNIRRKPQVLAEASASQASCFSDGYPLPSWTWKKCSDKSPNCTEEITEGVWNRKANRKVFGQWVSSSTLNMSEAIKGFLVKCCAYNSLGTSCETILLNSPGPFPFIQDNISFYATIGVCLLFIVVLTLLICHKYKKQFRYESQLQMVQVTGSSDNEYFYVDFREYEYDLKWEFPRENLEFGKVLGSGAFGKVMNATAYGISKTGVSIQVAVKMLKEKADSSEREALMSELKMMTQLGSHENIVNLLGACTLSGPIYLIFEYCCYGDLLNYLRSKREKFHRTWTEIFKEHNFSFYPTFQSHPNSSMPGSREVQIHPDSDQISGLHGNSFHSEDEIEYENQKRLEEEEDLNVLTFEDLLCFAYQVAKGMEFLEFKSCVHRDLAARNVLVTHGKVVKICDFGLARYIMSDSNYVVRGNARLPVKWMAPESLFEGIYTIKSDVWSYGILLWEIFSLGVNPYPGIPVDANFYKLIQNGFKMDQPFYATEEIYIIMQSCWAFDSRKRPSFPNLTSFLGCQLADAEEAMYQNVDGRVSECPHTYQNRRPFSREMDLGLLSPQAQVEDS
The settings on record: at 0.1 µM.

The target in assay [9] is Non-receptor tyrosine-protein kinase TYK2 (Homo sapiens) (UniProt P29597). The settings on record: at 1 µM.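 Note: values are mean percent inhibition of TYK2 kinase.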
The target in assay [10] is T2, Tyrosine-protein kinase receptor TYRO3 (Homo sapiens) (UniProt Q06418).
T2 sequence (whole entry): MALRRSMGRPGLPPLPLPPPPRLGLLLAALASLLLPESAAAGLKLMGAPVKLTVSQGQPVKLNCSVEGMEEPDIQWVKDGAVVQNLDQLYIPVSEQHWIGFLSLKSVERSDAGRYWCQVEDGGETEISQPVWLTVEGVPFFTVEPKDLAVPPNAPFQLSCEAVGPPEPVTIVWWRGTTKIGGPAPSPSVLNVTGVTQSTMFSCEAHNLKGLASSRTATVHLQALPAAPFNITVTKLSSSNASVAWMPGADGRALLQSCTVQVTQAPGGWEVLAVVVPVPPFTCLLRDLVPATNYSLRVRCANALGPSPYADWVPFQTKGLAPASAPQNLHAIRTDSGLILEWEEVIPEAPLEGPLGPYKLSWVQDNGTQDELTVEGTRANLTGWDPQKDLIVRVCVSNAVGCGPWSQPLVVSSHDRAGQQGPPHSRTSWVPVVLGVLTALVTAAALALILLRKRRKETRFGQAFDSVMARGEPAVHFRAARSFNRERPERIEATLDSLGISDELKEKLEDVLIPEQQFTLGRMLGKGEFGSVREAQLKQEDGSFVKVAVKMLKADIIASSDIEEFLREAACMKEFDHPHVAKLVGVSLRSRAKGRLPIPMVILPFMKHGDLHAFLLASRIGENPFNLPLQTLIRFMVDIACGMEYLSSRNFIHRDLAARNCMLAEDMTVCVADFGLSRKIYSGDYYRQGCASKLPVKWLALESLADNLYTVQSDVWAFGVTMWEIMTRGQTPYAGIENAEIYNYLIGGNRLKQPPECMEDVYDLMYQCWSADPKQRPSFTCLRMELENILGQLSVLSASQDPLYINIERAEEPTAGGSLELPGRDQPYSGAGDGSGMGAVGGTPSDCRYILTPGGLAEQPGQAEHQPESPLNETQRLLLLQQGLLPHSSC
Conditions: at 0.1 µM.

Assay [11] concerns the target T2, Tyrosine-protein kinase receptor TYRO3 (Homo sapiens). The settings on record: at 1 µM.
Assay [12] concerns the target Tyrosine-protein kinase Yes (Homo sapiens) (UniProt P07947). The settings on record: at 0.1 µM.
For assay [13] the target is unchanged. The settings on record: at 1 µM.
The target in assay [14] is T3, Tyrosine-protein kinase ZAP-70 (Homo sapiens) (UniProt P43403).
T3 sequence (whole entry): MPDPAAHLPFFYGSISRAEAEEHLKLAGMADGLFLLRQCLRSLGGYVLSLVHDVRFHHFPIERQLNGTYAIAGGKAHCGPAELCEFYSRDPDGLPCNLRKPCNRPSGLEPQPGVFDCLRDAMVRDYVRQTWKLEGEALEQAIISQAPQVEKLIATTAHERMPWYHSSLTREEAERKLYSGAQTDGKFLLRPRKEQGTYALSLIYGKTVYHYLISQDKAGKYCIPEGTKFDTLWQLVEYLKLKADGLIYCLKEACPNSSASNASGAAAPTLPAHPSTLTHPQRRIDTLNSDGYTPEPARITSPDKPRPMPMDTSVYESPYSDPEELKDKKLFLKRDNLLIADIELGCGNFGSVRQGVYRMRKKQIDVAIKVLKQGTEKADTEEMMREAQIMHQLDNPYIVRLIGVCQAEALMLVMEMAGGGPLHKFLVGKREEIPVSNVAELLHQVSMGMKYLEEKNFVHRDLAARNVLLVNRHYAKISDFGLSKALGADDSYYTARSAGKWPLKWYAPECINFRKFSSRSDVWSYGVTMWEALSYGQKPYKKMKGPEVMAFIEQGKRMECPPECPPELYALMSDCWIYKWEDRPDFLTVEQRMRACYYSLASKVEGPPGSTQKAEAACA
Conditions: at 0.1 µM.

For assay [15], the target named is T3, Tyrosine-protein kinase ZAP-70 (Homo sapiens). Conditions: at 1 µM.
The target in assay [16] is Serine/threonine-protein kinase B-raf (Homo sapiens) (UniProt P15056). Conditions: at 0.1 µM.
Assay [17] has the same target. Conditions: at 1 µM.
The subject of assay [18] is Serine/threonine-protein kinase B-raf (Homo sapiens), P15056 [V600E]. Conditions: at 0.1 µM.
Assay [19] has the same test system. The settings on record: at 1 µM.
Assay [20] deals with RAF proto-oncogene serine/threonine-protein kinase (Homo sapiens) (UniProt P04049). Conditions: at 0.1 µM.
Sequence of RAF proto-oncogene serine/threonine-protein kinase (Homo sapiens) (P04049 whole entry): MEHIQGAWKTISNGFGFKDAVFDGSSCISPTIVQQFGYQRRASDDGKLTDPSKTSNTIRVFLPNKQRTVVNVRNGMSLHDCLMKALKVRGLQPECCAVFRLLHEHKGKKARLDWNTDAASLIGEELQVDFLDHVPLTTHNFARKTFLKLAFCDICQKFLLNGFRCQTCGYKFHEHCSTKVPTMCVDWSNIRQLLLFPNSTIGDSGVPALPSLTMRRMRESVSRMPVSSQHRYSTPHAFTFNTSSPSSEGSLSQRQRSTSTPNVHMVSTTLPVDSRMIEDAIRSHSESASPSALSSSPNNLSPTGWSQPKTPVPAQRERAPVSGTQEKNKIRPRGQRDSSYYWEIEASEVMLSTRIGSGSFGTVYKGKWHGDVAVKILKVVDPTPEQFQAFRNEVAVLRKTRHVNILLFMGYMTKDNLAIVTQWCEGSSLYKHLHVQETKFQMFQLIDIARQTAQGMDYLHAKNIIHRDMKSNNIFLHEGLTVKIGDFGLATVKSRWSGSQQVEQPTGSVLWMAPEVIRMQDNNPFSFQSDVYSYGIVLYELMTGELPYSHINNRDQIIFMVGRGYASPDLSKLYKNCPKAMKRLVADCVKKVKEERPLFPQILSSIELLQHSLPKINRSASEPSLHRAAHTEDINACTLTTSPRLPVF

Sequence of Serine/threonine-protein kinase B-raf (Homo sapiens) (P15056 whole entry): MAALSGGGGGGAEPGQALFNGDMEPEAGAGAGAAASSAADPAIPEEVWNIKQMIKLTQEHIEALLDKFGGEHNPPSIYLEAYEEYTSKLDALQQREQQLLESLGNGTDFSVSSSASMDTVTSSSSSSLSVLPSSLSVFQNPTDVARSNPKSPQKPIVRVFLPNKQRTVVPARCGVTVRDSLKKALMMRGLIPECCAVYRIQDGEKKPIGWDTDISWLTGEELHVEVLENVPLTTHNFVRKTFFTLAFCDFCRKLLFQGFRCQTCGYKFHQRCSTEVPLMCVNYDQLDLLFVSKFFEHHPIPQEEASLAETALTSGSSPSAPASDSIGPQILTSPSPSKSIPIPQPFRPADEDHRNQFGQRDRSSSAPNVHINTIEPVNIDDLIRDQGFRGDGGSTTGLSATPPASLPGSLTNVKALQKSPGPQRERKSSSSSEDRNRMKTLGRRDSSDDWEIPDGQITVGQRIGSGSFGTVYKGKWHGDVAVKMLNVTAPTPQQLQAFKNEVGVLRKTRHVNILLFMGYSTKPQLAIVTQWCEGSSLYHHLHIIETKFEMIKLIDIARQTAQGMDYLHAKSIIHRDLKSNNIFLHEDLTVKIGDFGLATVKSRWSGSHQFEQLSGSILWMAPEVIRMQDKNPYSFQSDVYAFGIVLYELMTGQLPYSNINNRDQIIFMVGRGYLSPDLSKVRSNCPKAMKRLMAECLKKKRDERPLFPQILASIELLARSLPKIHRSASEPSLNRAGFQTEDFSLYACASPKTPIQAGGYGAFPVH
Sequence of Tyrosine-protein kinase Fgr (Homo sapiens) (P09769 2-529 limits assumed): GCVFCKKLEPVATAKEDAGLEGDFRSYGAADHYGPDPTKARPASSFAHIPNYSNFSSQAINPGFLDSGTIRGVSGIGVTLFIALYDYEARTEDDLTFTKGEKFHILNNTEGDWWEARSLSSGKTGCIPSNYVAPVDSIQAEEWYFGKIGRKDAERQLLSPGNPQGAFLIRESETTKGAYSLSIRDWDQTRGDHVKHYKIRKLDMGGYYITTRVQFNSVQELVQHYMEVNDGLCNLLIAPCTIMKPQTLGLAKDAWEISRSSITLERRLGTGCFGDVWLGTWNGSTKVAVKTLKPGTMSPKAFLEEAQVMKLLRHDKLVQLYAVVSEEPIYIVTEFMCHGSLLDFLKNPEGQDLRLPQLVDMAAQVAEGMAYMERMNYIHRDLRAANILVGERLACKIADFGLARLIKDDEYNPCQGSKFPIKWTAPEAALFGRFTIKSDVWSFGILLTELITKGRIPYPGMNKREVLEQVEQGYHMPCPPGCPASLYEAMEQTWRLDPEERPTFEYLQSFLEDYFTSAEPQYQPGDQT
Sequence of Tyrosine-protein kinase Yes (Homo sapiens) (P07947 2-543 limits assumed): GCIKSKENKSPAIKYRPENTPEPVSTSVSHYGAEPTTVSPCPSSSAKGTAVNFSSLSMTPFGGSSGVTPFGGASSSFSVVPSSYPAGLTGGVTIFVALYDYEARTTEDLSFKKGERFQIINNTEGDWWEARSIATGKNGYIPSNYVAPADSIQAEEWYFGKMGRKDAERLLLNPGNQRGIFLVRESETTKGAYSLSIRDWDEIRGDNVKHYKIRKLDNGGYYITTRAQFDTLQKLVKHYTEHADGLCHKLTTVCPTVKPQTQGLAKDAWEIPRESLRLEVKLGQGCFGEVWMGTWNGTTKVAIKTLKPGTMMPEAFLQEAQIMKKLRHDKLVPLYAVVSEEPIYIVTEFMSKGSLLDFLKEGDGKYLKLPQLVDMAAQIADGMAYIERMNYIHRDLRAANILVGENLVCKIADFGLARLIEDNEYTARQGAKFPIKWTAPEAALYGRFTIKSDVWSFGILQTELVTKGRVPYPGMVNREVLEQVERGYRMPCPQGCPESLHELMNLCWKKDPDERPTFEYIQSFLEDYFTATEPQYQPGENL
Sequence of Fibroblast growth factor receptor 4 (Homo sapiens) (P22455 22-802 limits assumed): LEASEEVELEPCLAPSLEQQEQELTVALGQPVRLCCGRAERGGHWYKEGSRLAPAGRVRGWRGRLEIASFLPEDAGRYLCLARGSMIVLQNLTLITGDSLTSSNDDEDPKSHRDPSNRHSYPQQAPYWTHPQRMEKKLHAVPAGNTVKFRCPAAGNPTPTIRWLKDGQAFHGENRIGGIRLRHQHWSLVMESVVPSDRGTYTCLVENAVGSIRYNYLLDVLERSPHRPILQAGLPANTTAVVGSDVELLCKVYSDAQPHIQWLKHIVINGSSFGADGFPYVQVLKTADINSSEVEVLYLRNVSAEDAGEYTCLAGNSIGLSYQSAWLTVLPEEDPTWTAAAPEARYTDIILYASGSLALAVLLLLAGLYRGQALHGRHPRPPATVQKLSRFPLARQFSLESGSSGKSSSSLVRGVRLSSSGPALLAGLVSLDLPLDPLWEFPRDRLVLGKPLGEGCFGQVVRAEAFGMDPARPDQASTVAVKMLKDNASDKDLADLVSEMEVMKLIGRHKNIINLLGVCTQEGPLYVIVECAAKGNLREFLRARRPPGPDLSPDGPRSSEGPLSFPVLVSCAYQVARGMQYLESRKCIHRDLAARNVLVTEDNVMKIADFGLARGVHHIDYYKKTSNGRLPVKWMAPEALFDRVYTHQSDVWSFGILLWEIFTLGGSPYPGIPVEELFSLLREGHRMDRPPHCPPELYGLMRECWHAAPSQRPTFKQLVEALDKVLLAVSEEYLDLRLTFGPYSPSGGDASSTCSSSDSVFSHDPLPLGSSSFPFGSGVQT
Sequence of Non-receptor tyrosine-protein kinase TYK2 (Homo sapiens) (P29597 whole entry): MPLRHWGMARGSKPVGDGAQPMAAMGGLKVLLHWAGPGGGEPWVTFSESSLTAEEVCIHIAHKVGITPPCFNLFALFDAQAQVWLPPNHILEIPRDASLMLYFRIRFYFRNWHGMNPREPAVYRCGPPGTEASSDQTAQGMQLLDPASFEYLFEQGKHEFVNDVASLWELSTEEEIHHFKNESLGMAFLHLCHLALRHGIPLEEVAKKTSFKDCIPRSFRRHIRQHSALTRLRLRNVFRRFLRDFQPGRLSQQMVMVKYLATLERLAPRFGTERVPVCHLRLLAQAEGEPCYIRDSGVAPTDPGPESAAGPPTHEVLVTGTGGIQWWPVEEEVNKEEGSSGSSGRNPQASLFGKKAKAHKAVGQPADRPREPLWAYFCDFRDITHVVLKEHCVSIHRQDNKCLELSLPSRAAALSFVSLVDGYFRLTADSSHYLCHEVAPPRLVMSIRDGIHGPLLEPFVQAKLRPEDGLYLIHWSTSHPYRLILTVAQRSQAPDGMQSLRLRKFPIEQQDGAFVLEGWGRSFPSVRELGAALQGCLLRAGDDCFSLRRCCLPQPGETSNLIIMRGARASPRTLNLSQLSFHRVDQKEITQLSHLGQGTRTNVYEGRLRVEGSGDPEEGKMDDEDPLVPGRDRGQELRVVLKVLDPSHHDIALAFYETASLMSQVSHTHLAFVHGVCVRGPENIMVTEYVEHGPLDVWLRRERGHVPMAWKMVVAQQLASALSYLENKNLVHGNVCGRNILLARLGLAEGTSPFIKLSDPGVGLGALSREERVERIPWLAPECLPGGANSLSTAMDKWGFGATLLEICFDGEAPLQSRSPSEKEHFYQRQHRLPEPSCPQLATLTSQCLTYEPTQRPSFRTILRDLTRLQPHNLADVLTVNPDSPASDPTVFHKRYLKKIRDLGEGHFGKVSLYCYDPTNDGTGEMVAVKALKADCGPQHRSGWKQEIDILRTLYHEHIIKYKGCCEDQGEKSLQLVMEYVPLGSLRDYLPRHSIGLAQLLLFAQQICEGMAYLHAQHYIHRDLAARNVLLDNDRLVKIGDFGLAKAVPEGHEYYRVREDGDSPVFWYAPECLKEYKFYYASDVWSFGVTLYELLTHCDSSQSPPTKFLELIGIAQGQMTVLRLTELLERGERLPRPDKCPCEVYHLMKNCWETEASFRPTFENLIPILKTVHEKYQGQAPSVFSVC
Sequence of Serine/threonine-protein kinase B-raf (Homo sapiens), P15056 [V600E] (P15056 whole entry V600E): as the sequence (P15056 whole entry) above, with V600E counted along it

For `CN(c1ccc(NC(=O)Nc2c(Cl)cccc2Cl)cc1)c1ccnc(Nc2cccc(CS(C)(=O)=O)c2)n1`, the inhibition (as a rule, the relative decrease from the control value, in per cent) in assay [1] was 2.06%; in assay [2], 24.3%; in [3] it was 51.9%; in [4], 38.5%; in [5] it was 51%; in [6] it was 78.2%. Further, the inhibition amounted to 84.9% in assay [7]; 28.2% in assay [8]; 1.51% in assay [9]; 4.61% in assay [10]; 17.4% in [11]; 17.6% in [12]. In addition, the inhibition in assay [13] was 28.2%; in assay [14] it was 4.97%; in assay [15] it was 9.82%; in [16], 1.79%; in [17], 4.11%; in [18] it was 2.49%. Moreover, the values for the inhibition in [19] and in [20] were 5.8% and 0.7%, respectively.

In the case of `CS(=O)(=O)CCNCc1ccc(-c2ccc3ncnc(Nc4ccc(OCc5ccccc5)c(Br)c4)c3c2)o1`, the inhibition in assay [1] is -1.47%; in assay [2], 4.84%; in assay [3] it was 10.8%; in assay [4] it was -0.47%; in assay [5], 2.16%; in assay [6] it was 4.34%. Besides, the inhibition was 1.3% in [7]; -8.89% in assay [8]; -4.08% in assay [9]; 2.52% in assay [10]; 2.72% in [11]; 4.45% in [12]. Moreover, the inhibition in assay [13] was 20.7%; in assay [14], -2.48%; in [15], -1.83%; in [16], 4.73%; in assay [17] it was 4.32%; in assay [18], 3.23%. In addition, the inhibition in assay [19] is 2.38%; in assay [20], 3.26%.

Regarding `COc1cc(Nc2ncc3c(C)nc(-c4cccc(C(F)(F)F)c4)n3n2)cc(OC)c1OC`, the inhibition is 0.75% in assay [1]; 7.22% in [2]; 14% in assay [3]; 2.19% in [4]; 5.18% in [5]; 6.14% in [6]. For the same compound, the inhibition in assay [7] was 36.3%; in [8], 3.11%; in [9] it was -1.24%; in assay [10] it was 4.04%; in [11], 10.6%; in assay [12], 11.6%. For the same compound, the inhibition came out at 42.7% in assay [13]; 1.78% in [14]; 2.75% in assay [15]; 5.44% in assay [16]; 14.8% in assay [17]; 5.48% in assay [18]. Also, the inhibition in assay [19] came to 13.2%; in assay [20] it was 3.02%.

Consider `COc1cc(Nc2ncc3c(C)nc(-c4cccc(Oc5ccccc5)c4)n3n2)cc(OC)c1OC`, for which the inhibition in [1] was 1.97%; in assay [2], 0.02%; in assay [3], 4.22%; in [4], 0.68%; in assay [5] it was 2.1%; in assay [6], 3.86%. Besides, the inhibition was 28.5% in [7]; 3.72% in assay [8]; -3.18% in assay [9]; 2% in assay [10]; 5.32% in [11]; -0.14% in assay [12]. For the same compound, the inhibition in assay [13] was 7.34%; in [14], 1.87%; in assay [15], -1.81%; in [16], 3.08%; in [17] it was 12.2%; in assay [18], 2.54%. The inhibition in [19] was 11.4%; in assay [20], 2.2%.

In the case of `CCN(CC)Cc1ccc(Nc2nccc(-c3cnn4ncccc34)n2)cc1`, the inhibition in assay [1] is -3.39%; in assay [2], 2.7%; in assay [3], 11.3%; in assay [4], 3.62%; in assay [5], 16.2%; in assay [6], 7.95%. Also, the inhibition in assay [7] was 47.7%; in assay [8], -3.04%; in [9], 11.6%; in assay [10] it was 4.07%; in assay [11], 18.2%; in assay [12], 4.42%. The inhibition in [13] was 22.5%; in assay [14] it was -3.68%; in assay [15], -4.19%; in assay [16], 7.03%; in [17], 17.7%; in assay [18], 4.68%. In addition, the inhibition in assay [19] turned out to be 14%; in assay [20], 0.49%.

Regarding `CNC(=O)c1cncc(/C=C/c2c(C)cccc2C)c1`, the inhibition in assay [1] is -4.47%; in assay [2], 6.6%; in assay [3], 29.6%; in assay [4], 1.75%; in assay [5], 1.51%; in [6], -1.59%. In addition, the inhibition in assay [7] is 1.3%; in assay [8] it was 3.49%; in assay [9] it was 0.52%; in assay [10], 0.85%; in assay [11] it was 2.18%; in assay [12], 6.81%. For the same compound, the inhibition was 33% in assay [13]; -2.13% in [14]; -4.22% in assay [15]; 0.8% in [16]; 5.69% in assay [17]; -0.11% in [18]. Also, the inhibition is 2.82% in [19] and -5.49% in assay [20].
